Reference: the supplement of paper PMC6555819

These sequences were tested on VDR:RXRa (NR concentration 270 nM, RXRa partner concentration 90 nM) (assay: PBM binding z-score (relative to random genomic background probes); higher = stronger binding; sequences stand for … in GC…GCGATTGACAGCGTAGAATGAAGG).
Procedure: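 Protein-binding microarray (Agilent 4x180K custom design, double-stranded 60-nt probes: 5' GC cap, 34-nt variable region, 24-nt constant primer region; full probe sequence given). Purified or IVT nuclear receptor:RXRα heterodimers (3:1 NR:RXRα, mostly 270:90 nM) or homodimers were incubated for 1 h in PBS with 2% milk and no ligand, then detected with Alexa488 antibodies. Fluorescence from o1-orientation probes (~5 replicates averaged) was converted to z-scores against 500 random hg19 background probes. Variable regions are seed direct-repeat (DR0–DR5) sites, all their single-nucleotide variants and half-site ablations.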
TCGAGTAGGTCACGGGGGCATTCAGGGATGAAGA showed a PBM binding z-score of 5.82. With CGAACTAGGTCATCCAGGTCAGTGAATACATTGA the PBM binding z-score was 6.41. For CGAACTAGGTCACCCAGGACAGTGAATACATTGA, the PBM binding z-score was 4.43. Work on CGTCAAAGTTCAACTAAGGTTACGTAAAGCACGC yielded a PBM binding z-score of 6.11. Sequence GATACGGGGTCAAGGCCAGAGTACGCGTATTGAT has a PBM binding z-score of 6.27. ATCGAAAGGTCGACCAGGTGAGTATACACCGTTT was tested, and the PBM binding z-score was 3.73. In the case of CCTACTGGGCCAAAAAGTTCATTGATGCCGATAA, the PBM binding z-score is reported as 3.68. In the case of CTATGTGGGTTAAGGGGGTCATTCAGTTTGAAAG, the PBM binding z-score is reported as 7.5. In the case of ACTCGGTGGACAAAGGTCAGAGCTACGCCAGTGA, the PBM binding z-score is reported as 2.91. Sequence ATTTGTAGGTTACATCCGGGTCATTCAGGCTATG has a PBM binding z-score of 4.68. With TTACCAAGGTCAAGGTCGTTGATCCCTCTGTAGA the PBM binding z-score was 5.5. Sequence CAAACTAGTTCAAGAGGTCAAAGTCCGCTTCCCG has a PBM binding z-score of 5.54. GCTTAAGGGTCAAAGGTTATAGCATGAATAGAAT showed a PBM binding z-score of 6.45. CGTCCAAGGTCAATGCTAGATCAGTGAAAGCATT showed a PBM binding z-score of 3.51. Work on CCGACGGGGGCAAAGGTTACCATACTCAGTACGA yielded a PBM binding z-score of 5.11. Sequence GCTGCGAGGTCAACTGATGGTCAGCTAAAGCTCG has a PBM binding z-score of 5.48. CTCGAAAGGTCGTGCTCAGATGAGTATACCAAAC was tested, and the PBM binding z-score was 3.09. Sequence CGTACAAGGTCAAAGGTCAGTGAAGAGATGACGG has a PBM binding z-score of 6.84. With CCTCGGAGGTCAACAGGAGGTCAGAGCTGCCAGA the PBM binding z-score was 6.19. Work on CCTACTGGGCCTAAGGTCATTGATTCCAATGCTC yielded a PBM binding z-score of 3.34. Work on GCTTACAGGTCAAAGGTTATAGCATGAATAGAAT yielded a PBM binding z-score of 5.51. For TCTGCTAGGTCATCGATGGTCAGCTAATCTGCTA, the PBM binding z-score was 2.16. Work on TATCAAAGTTCAAAGGTAACGTAAGTATCCACAC yielded a PBM binding z-score of 5.28. For CGAACTAGGTCGTCCAGGACAGTGAATACATTGA, the PBM binding z-score was 1.65. ATATGTAGGTTAGCTGAGGTCATTCAGACTAGGC showed a PBM binding z-score of 6.12. With CCGAGTAGGTTACTAGGGGGCATTCAGTGCGAAT the PBM binding z-score was 5.13. With CGAACTAGGTCAAGGCCAGTGAATCTCCGCACGC the PBM binding z-score was 1.31. CGAACTACGTCATCCAGGACAGTGAATACATTGA showed a PBM binding z-score of 0.17. Work on ACTAGTTGGTCAGCTGAGGTCACACCCAATTCGG yielded a PBM binding z-score of 4.19. For GCTGCTAGGTCAACTGATGGCCAGCTAAAGCTCG, the PBM binding z-score was 1.14. Work on ACTTACGGGTCTACGAGGTTATAGCACGCGTATA yielded a PBM binding z-score of 2.83. Sequence TGTCAAAGTTCAAAGGTGACGTAAGTATCCACAC has a PBM binding z-score of 5.65. CCTTAGGGGTCAAGGTTATAGCACGGGTGGTACG showed a PBM binding z-score of 6.11. AATACAAGGTCATCGTAGGCCAGAGTACGCACAG showed a PBM binding z-score of 5.17. CCTACTGGGCCAAAGGTGATTGATTCCAATGCTC showed a PBM binding z-score of 0.0696. For CCAGACAGGTGAGAAGGTAACTCAGCCTCGATTA, the PBM binding z-score was 0.116. CCGAGGAGGTTACGAGGGGGCATTCAGTGCGAAT gave a PBM binding z-score of 6.29. With CCTACTGGGCCAAAAAGGTCATTGATGCCGATAA the PBM binding z-score was 4.83. CCTACTGGGCCAAAGAGGTCATTGATGCCGATAA gave a PBM binding z-score of 5.68. CGAACGAGGTCAAAGGACAGTGAAAGGCGACGTA gave a PBM binding z-score of 5.02.
